From PubChem BioAssay (NCATS)
Results filed as inconclusive are left out. Unmarked numbers belong to inactive results. Active and inactive are the calls of the source. Calls come from the whole dose curve; as a rule, active = well fitted inhibition curve with a large enough effect; inconclusive = small, poorly fitted or top-dose-only effect; inactive = flat fitted curve, though single readings scatter.

The compounds below were run on CP237 (assay: qHTS profiling for inhibitors of Plasmodium falciparum proliferation (AID 504749; note: nearly all actives have a fitted effect of over 60% in size;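 for activity, negative = inhibition: 0% = DMSO vehicle and full inhibition = artemisinin control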)). Details: P. falciparum in erythrocytes, SYBR Green DNA, 72 h; series mostly up to 28.7 µM; activity, negative = inhibition: at the top concentration.
Summary of the method: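 Quantitative HTS: compounds pinned into medium, infected erythrocytes added (0.3% parasitemia, 2.5% hematocrit), 72 h culture at 37 C under 5% CO2. Saponin/Triton lysis with SYBR Green I, overnight RT, then fluorescence read.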
Potency is the fitted concentration of half-maximal effect.

Structure (SMILES) | activity, negative = inhibition | Potency
Cc1ncc([N+](=O)[O-])n1CC(C)O (stereo not drawn) | 3.91% | –
C[C@]12CCC(=O)C=C1CC[C@@H]1[C@H]2[C@@H](O)C[C@@]2(C)[C@H]1CC[C@]2(O)C(=O)CO | 8.97% | –
Oc1ccc(OCc2ccccc2)cc1 | -10.8% [at 12.8 µM] | –
CCCc1cc(=O)[nH]c(=S)[nH]1 | -0.0354% | –
O=C(O)c1cc(=O)c2c(OCC(O)COc3cccc4oc(C(=O)O)cc(=O)c34)cccc2o1 | 3.59% | –
CC1(C)CCC(C)(C)c2cc(NC(=O)c3ccc(C(=O)O)cc3)ccc21 | -9.59% | –
CN(C)C(=O)COC(=O)Cc1ccc(OC(=O)c2ccc(N=C(N)N)cc2)cc1 | -7.72% | –
C=C(c1ccc(C(=O)O)cc1)c1cc2c(cc1C)C(C)(C)CCC2(C)C | -22% | –
CS(=O)(=O)OCCCCOS(C)(=O)=O | 4.71% | –
O=C(O)c1cccc(-c2noc(-c3ccccc3F)n2)c1 | -2.45% | –
O=C(CS(=O)Cc1ccco1)NCC=CCOc1cc(CN2CCCCC2)ccn1 (stereo not drawn) | -0.585% | –
CC(C)(S)[C@@H](N)C(=O)O | 2.41% | –
Cc1c(OCC(F)(F)F)ccnc1CS(=O)c1nc2ccccc2[nH]1 (stereo not drawn) | -17.7% | –
O=P(O)(O)C(O)(Cn1ccnc1)P(=O)(O)O | 0.562% | –
O=C(O)CCNC(=O)c1ccc(N=Nc2ccc(O)c(C(=O)O)c2)cc1 | -11.8% | –
CC(S)C(=O)NCC(=O)O (stereo not drawn) | 2.52% | –
CCC(C)(Oc1ccc(C2(c3ccc(OC(C)(CC)C(=O)O)cc3)CCCCC2)cc1)C(=O)O (stereo not drawn) | 4.65% | –
CC1(C)NC(=O)N(c2ccc([N+](=O)[O-])c(C(F)(F)F)c2)C1=O | -10.6% | –
CNC[C@H](O)c1ccc(O)c(O)c1 | -5.22% | –
C[C@H](Cn1cnc2c(N)ncnc21)OCP(=O)(O)O | 7.86% | –
CCCCN(CCCC)CCC(O)c1cc2c(Cl)cc(Cl)cc2c2cc(C(F)(F)F)ccc12 (stereo not drawn) | – | 5.6 nM (active)
Cc1cc(=O)c2c(O)c3c(O)cc(=O)c4c3c3c(cc(O)c1c23)C(C)(C)C=4O | – | 1410 nM (active)
Cc1cc2cc3c(C)cc(=O)oc3c(C)c2o1 | 1.64% [at 12.8 µM] | –
Nc1cccc2c1CN(C1CCC(=O)NC1=O)C2=O (stereo not drawn) | 7.52% | –
Nc1ccn([C@@H]2O[C@H](CO)[C@@H](O)C2O)c(=O)n1 (stereo partly drawn) | 4.95% | –
COc1cc2c(cc1OC)C1CC(=O)C(CC(C)C)CN1CC2 (stereo not drawn) | -1.32% | –
Nc1nc(Cl)nc2c1ncn2[C@H]1C[C@H](O)[C@@H](CO)O1 | 1.48% | –
CCOC(=O)c1c(C)n(C)c2ccc(O)cc12 | 1.03% | –
